Molecules are shown by their SMILES. The source made the active and inactive calls.

Six molecules from PubChem BioAssay can be followed below.

Test [1] deals with Plasmodium falciparum Sir2 (PF13_0152, Sir2A). Nature of the test: pfSir2 binders on small-molecule microarrays, primary screen, biochemical, small-molecule microarray, 635 nm fluorescence (AID 1098).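 Further: score merges spot fluorescence intensity with its signal-to-noise ratio.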 Particulars: small-molecule microarray binding, fluorescence 635 nm; higher = more signal.
Test [2] is described as follows: small-molecule microarray binders of probe aDKK1, primary screen, biochemical, biotinylated probe, 635/667 nm fluorescence (AID 1099).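 Further: score merges 667nm spot fluorescence with signal to noise across triplicate slides.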 Particulars: higher = more signal.
Test [3] is described as follows: small-molecule microarray binders of probe aCHRDL2, primary screen, biochemical, biotinylated probe, 635/667 nm fluorescence (AID 1100). The following applies: higher = more signal.
Test [4] is described as follows: splicing luciferase reporter signal modulators, primary screen, spliceosome inhibition project, cell-based, HEK293, splice +/- reporter (AID 1101).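 Further: HEK293 cells carrying a splicing-competent luciferase reporter gene; test concentration not given here.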 The following applies: luminescence, 24 h, higher = more signal, called active from +8 up or from −8 down.
Test [5] deals with Fibroblast growth factor 10 (Homo sapiens) (UniProt O15520). Nature of the test: FGF10 binders on small-molecule microarrays, primary screen, biochemical, small-molecule microarray, 635 nm fluorescence (AID 1102). Particulars: FGF10 binding, fluorescence 635 nm, higher = more signal.
The subject of test [6] is glycogen synthase kinase-3 (GSK3A per assay name; protocol says GSK3B). Put plainly: GSK3 binders on small-molecule microarrays, primary screen, biochemical, small-molecule microarray, 635 nm fluorescence, GSK3A (AID 1103). Further: the record names both GSK3A and GSK3B. Particulars: small-molecule microarray binding, fluorescence 635 nm; higher = more signal.
Test [7] deals with Epidermal growth factor receptor (Homo sapiens) (UniProt P00533). Nature of the test: EGFR binders on small-molecule microarrays, primary screen, biochemical, small-molecule microarray, 635 nm fluorescence (AID 1104).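 Further: score merges 667 nm emission intensity with spot signal to noise over triplicate slides.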 Particulars: EGFR binding, higher = more signal.
Test [8] has as its target Follistatin-related protein 3 (Homo sapiens) (UniProt O95633). Put plainly: FSTL3 binders on small-molecule microarrays, primary screen, biochemical, small-molecule microarray, 635 nm fluorescence (AID 1105).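 Further: score merges emission near 667 nm and signal to noise per printed spot across three slides.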 Particulars: FSTL3 binding, higher = more signal.
In test [9] the target is Dickkopf-related protein 1 (Homo sapiens) (UniProt O94907). Put plainly: DKK1 binders on small-molecule microarrays, primary screen, biochemical, small-molecule microarray, 635 nm fluorescence scan (AID 1106).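 Further: score merges emission near 667 nm with signal to noise over three replicate slides.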 The following applies: DKK1 binding, higher = more signal.
Test [10] deals with Inhibin beta A chain (activin A). Put plainly: INHBA (activin A) binders on microarrays, primary screen, biochemical, small-molecule microarray, 635 nm fluorescence scan (AID 1107).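 Further: mouse activin A protein probed at 4.33 µg/mL on printed slides; score merges bound-protein fluorescence near 667 nm with spot signal-to-noise.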 Particulars: small-molecule microarray binding, higher = more signal.
The subject of test [11] is Human papillomavirus type 1a protein E7 (residues 44-93). Nature of the test: HPV1a E7 fragment binders on microarrays, primary screen, biochemical, small-molecule microarray, residues 44-93, 635 nm fluorescence (AID 1108).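 Further: E7 fragment applied at 1 µg/mL in TBST for 1 h at 4 C; score combines spot fluorescence with its signal to noise ratio.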 Particulars: small-molecule microarray binding, fluorescence 635 nm; higher = more signal.
Test [12] in a line: modulators of HCV replicon luciferase signal, primary screen, HCV replication inhibitor project, Huh7 cells, luciferase reporter (AID 1109).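 Further: huh7 hepatoma cells harbouring a luciferase neomycin HCV replicon reporter; luciferase luminescence as measure of HCV replicon replication; test concentration not given here.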 Particulars: 48 h, higher = more signal.
The target in test [13] is Left-right determination factor 2 (Homo sapiens) (UniProt O00292). Nature of the test: LEFTY2 binders on small-molecule microarrays, primary screen, biochemical, small-molecule microarray, 635 nm fluorescence scan (AID 1110). Particulars: LEFTY2 binding, higher = more signal.
Test [14] concerns the target Calmodulin-1 (Homo sapiens) (UniProt P0DP23). Nature of the test: CALM1 binders on microarrays, EGTA buffer, profiling panel, biochemical, small-molecule microarray, Cy5-labelled CALM1 (AID 1111).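 Further: labelled calmodulin applied in Tris saline Tween buffer holding calcium plus EGTA and DTT.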 The following applies: Cy5-CALM1 binding fluorescence, higher = more signal.
For test [15] the target is unchanged. Nature of the test: calcium-bound CALM1 binders on microarrays, profiling panel, artefact control for SMM control-protein annotation, biochemical, small-molecule microarray, Cy5-labelled CALM1, plus calcium (AID 1112).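 Further: score merges spot fluorescence with signal to noise from triplicate slides.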 The following applies: Cy5-CALM1 binding fluorescence, higher = more signal.
A short description of test [16]: small-molecule microarray binders of probe aWnt5a, primary screen, biochemical, biotinylated probe, 635/667 nm fluorescence (AID 1113).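 Further: score merges 667 nm fluorescence intensity with signal-to-noise per printed feature.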 The following applies: higher = more signal.
A short description of test [17]: small-molecule microarray binders of probe aShh, primary screen, biochemical, biotinylated probe, 635/667 nm fluorescence (AID 1114).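 Further: probe is biotin-labelled aShh protein from a stem cell growth factor screen; measures binding of labelled protein to compounds printed on the slide; score merges feature fluorescence at 667 nm with signal-to-noise.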 Particulars: higher = more signal.
The nature of test [18]: small-molecule microarray binders of probe aNog, primary screen, biochemical, biotinylated probe, 635/667 nm fluorescence (AID 1115).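 Further: probe is biotinylated aNog protein used at 0.15 µg/mL for 1 h at 4 C; z-score combines 667 nm fluorescence of each spot with its signal to noise.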 The following applies: higher = more signal.
Test [19] concerns the target Torsin-1A-interacting protein 1 (Homo sapiens) (UniProt Q5JTV8). Nature of the test: LAP1 binders from COS7 cell lysate, primary screen, small-molecule microarray, 635/667 nm fluorescence (AID 1116). Particulars: COS7-hLAP1 lysate binding, 635 nm fluorescence, higher = more signal.
The target in test [20] is Alpha-bungarotoxin (Bungarus multicinctus) (UniProt P60615). Put plainly: alpha-bungarotoxin binders on microarray, profiling panel, artefact control for SMM control protein annotation, biochemical, small-molecule microarray, Alexa647 label, 635/667 nm fluorescence (AID 1117). Particulars: alpha-BTX-A647 binding fluorescence, higher = more signal.
Alpha-bungarotoxin (Bungarus multicinctus), sequence (P60615 whole entry, looked up): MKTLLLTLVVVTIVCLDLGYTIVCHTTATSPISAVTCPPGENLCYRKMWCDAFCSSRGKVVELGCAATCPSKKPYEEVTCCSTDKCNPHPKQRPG

Epidermal growth factor receptor (Homo sapiens), sequence (P00533 whole entry, looked up): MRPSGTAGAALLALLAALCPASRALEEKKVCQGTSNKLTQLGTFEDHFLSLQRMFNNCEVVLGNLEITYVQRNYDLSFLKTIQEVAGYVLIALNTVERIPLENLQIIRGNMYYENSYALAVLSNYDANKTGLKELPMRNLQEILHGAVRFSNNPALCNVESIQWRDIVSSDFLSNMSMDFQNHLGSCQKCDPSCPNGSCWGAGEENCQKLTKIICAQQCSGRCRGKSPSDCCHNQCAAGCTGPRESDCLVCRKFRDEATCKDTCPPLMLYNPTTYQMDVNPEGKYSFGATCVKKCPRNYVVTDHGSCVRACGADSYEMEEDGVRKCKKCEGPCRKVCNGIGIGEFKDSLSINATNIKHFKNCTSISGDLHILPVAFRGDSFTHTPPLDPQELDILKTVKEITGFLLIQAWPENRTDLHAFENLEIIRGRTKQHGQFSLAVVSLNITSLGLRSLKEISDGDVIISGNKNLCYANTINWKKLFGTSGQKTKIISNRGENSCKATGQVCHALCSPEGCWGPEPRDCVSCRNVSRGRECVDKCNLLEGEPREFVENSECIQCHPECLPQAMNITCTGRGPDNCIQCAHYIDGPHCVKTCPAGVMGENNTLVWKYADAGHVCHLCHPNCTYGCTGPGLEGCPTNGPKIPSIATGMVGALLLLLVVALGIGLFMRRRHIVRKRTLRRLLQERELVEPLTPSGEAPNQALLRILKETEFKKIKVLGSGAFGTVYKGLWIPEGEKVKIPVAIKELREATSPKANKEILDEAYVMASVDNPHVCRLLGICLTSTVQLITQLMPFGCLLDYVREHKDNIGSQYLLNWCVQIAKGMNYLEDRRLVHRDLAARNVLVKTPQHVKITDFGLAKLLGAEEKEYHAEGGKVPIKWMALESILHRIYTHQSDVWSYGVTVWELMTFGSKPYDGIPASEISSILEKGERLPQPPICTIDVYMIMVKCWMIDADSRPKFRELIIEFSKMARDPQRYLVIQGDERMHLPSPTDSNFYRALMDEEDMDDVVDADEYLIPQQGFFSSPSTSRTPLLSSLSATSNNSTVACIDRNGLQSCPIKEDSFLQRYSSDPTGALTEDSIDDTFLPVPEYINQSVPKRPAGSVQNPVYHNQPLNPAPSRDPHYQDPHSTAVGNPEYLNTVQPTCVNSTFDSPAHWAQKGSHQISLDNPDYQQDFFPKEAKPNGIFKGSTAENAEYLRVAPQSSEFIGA
Follistatin-related protein 3 (Homo sapiens), sequence (O95633 whole entry, looked up): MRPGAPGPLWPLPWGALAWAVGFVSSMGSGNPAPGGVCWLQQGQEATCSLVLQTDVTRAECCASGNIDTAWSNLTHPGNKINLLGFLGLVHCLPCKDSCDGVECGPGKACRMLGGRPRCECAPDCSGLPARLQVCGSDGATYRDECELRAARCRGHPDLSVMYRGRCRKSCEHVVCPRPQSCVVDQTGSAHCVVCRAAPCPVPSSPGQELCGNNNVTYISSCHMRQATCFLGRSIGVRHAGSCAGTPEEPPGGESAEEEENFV
Left-right determination factor 2 (Homo sapiens), sequence (O00292 whole entry, looked up): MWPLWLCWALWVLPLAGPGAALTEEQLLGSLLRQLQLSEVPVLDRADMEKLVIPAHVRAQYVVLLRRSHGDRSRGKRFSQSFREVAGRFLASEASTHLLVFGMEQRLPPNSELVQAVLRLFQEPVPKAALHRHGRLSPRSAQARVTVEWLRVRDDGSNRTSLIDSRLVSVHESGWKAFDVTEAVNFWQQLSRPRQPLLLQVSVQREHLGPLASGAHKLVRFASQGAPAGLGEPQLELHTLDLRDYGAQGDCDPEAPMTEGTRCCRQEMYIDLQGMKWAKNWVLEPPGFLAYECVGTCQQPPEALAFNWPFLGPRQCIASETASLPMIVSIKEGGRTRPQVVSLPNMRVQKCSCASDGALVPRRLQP
Torsin-1A-interacting protein 1 (Homo sapiens), sequence (Q5JTV8 whole entry, looked up): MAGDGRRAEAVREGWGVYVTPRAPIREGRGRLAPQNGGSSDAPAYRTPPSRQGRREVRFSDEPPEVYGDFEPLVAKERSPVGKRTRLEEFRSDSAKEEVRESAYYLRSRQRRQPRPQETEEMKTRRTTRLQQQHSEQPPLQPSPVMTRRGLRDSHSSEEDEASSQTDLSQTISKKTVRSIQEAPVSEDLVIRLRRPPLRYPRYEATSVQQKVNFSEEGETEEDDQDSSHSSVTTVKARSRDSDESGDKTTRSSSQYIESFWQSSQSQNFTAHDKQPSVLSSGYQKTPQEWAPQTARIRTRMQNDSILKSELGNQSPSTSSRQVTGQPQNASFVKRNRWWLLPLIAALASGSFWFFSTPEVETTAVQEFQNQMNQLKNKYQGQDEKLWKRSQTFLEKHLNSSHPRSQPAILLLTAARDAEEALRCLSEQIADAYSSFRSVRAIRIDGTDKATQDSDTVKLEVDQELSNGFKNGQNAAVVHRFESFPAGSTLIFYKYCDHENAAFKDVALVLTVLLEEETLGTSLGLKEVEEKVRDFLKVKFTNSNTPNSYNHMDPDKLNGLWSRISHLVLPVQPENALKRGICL
Fibroblast growth factor 10 (Homo sapiens), sequence (O15520 whole entry, looked up): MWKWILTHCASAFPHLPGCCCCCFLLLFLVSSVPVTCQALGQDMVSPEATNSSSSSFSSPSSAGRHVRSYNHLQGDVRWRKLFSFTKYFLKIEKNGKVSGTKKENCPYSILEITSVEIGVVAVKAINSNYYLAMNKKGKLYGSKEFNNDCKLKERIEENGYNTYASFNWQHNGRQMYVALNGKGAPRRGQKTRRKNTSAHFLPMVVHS
Dickkopf-related protein 1 (Homo sapiens), sequence (O94907 whole entry, looked up): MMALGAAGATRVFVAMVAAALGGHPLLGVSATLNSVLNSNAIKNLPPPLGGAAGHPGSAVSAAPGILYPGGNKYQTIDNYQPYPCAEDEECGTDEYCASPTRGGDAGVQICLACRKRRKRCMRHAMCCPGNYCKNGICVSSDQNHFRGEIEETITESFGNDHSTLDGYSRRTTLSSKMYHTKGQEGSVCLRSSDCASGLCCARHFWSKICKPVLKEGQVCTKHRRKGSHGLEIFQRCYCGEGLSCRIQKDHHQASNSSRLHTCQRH

Take `CCOC(=O)C[C@H]1[C@H](OC(=O)c2ccc(-c3ccccc3)cc2)[C@@H](NC(=O)c2ccccc2)c2cc(OCCCO)ccc2N1C(=O)c1ccccc1`: the composite z-score in [1] was 0.204; in [2] it was 0.462; in test [3], 0.47; in test [5] it was 0.767; in [6], 0.66; in [7], -0.0664. For the same molecule, the composite z-score in test [8] is 0.235; in [9], -0.188; in test [10], -0.649; in test [11] it was 1.11; in test [13], 0.394; in [14], 2.04. The composite z-score in test [15] was 1.2; in test [16], -0.0718; in test [17], 0.275; in test [18], 0.165; in [19], 0.67; in test [20] it was 1.09. For the same molecule, the z-score in [4] is -2.01 (inactive); in test [12], -1.58.
Turning to `O=C(NCc1ccccc1)[C@@H]1c2ccccc2C(=O)N(Cc2ccccc2Cl)[C@H]1c1ccc(CO)cc1`, the composite z-score amounted to 0.447 in test [1]; 1 in test [2]; 1.01 in test [3]; 0.814 in [5]; 1.32 in test [6]; 0.183 in test [7]. Also, the composite z-score in [8] was 1.42; in test [9] it was 0.909; in test [10] it was 0.791; in test [11], 1.05; in test [13], 0.671; in test [14], -0.23. The composite z-score came to 0.0368 in [15]; 0.0297 in test [16]; 0.123 in test [17]; 0.522 in [18]; 1.21 in [19]; 1.67 in [20]. Besides, the results for the z-score in test [4] and in [12] were -1.05 (inactive) and -0.267, respectively.
As for `C=C(C(=O)CC[C@H](OC(C)=O)c1ccc(CO)o1)C(C)C`, the composite z-score in test [1] is 1.73; in [2] it was -0.272; in [3], -0.476; in test [5] it was 0.0843; in test [6] it was 0.626; in [7], -0.986. The composite z-score in test [8] was -0.144; in [9], 0.24; in test [10] it was 0.0011; in test [11], -0.559; in test [13], -0.586; in test [14], -0.579. Further, the composite z-score in [15] was -0.758; in test [16] it was -0.096; in [17], 0.0048; in test [18], -0.309; in test [19], 1.15; in [20], -0.292. Also, the z-score is -1.4 (inactive) in [4] and -1.52 in test [12].
`CCCC[C@@H](O)C1=C(C)C[C@H]2C(=O)N(C)C(=O)[C@H]2[C@H]1CO`: the composite z-score is 1.42 in test [1]; -0.372 in test [2]; -0.493 in [3]; 0.755 in [5]; 0.349 in test [6]; 0.269 in test [7]. In addition, the composite z-score in test [8] is 0.229; in [9], 0.3; in test [10], -0.301; in test [11], 0.276; in test [13] it was 0.322; in [14] it was -0.409. For the same molecule, the composite z-score in [15] is -0.471; in test [16] it was -0.0944; in test [17], 0.0141; in [18], 0.185; in test [19], 0.0605; in test [20], 0.548. In addition, the z-score in [4] is -0.72 (inactive); in [12], 0.739.
On to `CC(C)[Si](C#C[Si](C(C)C)(C(C)C)C(C)C)(O[C@H](C)c1cn([C@H](C)c2ccccc2)nn1)C(C)C`, for which the composite z-score was 0.366 in test [1]; 0.106 in test [2]; 0.351 in [3]; 0.597 in [5]; 0.339 in [6]; 0.292 in test [7]. For the same molecule, the composite z-score in test [8] was 0.806; in test [9] it was 0.538; in test [10] it was -0.269; in test [11] it was 0.946; in [13], 0.188; in [14], 0.242. In addition, the composite z-score was -0.479 in test [15]; -0.131 in [16]; -0.138 in test [17]; 0.444 in [18]; 0.245 in [19]; 0.833 in test [20]. In addition, the z-score in test [4] was -1.8 (inactive); in test [12], 0.0537.
With `COc1ccc([Si](C)(C)[C@@H]2[C@@H](CCn3cc([C@H](O)c4ccccc4)nn3)O[C@]3(C(=O)N(C)c4c(Br)cc(C)cc43)[C@H]2C)cc1`, the composite z-score was -0.384 in test [1]; 0.041 in test [2]; 0.703 in test [3]; 0.0565 in test [5]; -0.755 in test [6]; -0.212 in [7]. The composite z-score was -0.395 in [8]; -0.248 in [9]; 0.206 in test [10]; -1.29 in [11]; 0.287 in test [13]; -0.0327 in test [14]. Also, the composite z-score was 0.0747 in [15]; -0.157 in test [16]; -0.0991 in test [17]; -0.169 in test [18]; 0.184 in test [19]; 0.178 in test [20]. Besides, the z-score in test [4] is -3.07 (inactive); in [12], -4.23.
